LAP4-GFP MLPCN = yeast TOR pathway LAP4-GFP modulation | GFP response vs DMSO, % at 10 µM | AID 2023 | S. cerevisiae LAP4-GFP multiplex, flow cytometry GFP, 3 h; median GFP as percent of DMSO wells | actives 0.34% (n = 320,000);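 active = GFP response vs DMSO above a set limit, about the screen mean plus 3 SD, cut at about 150% in these data; inconclusive = under 70 cell events counted for the yeast strain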
AGP1 TOR yeast = modulators of TOR pathway AGP1-GFP in S. cerevisiae. GFP response vs DMSO, % at 10 µM. AID 2066. actives 0.02% (n = 320,000). S. cerevisiae AGP1-GFP multiplex flow cytometry, 3 h; GFP as percent of DMSO wells;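 active = GFP response relative to DMSO above a set limit, near screen average plus 3 SD, cut at about 150% in these data; inconclusive = fewer than 70 cells counted for the yeast strain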;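 note: median GFP channel fluorescence of the gated AGP1 strain per well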
CIT2 TOR yeast = yeast TOR pathway CIT2-GFP modulation | S. cerevisiae CIT2-GFP strain, flow cytometry, 3 h; 100 means same as DMSO wells | GFP response vs DMSO, % at 10 µM | actives 0.065% (n = 320,000) | AID 2029;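 active = GFP response relative to DMSO above a set limit, near the screen mean plus 3 SD, cut at about 150% in these data; inconclusive = Fewer than 70 cells measured for a yeast strain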;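 note: ratio of well median GFP fluorescence to mean of DMSO wells on the plate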
RPL19A-GFP yeast = modulators of TOR pathway RPL19A-GFP in S. cerevisiae | S. cerevisiae RPL19A-GFP strain, flow cytometry, 3 h; stronger effect = lower value | percent response vs DMSO, % at 10 µM | actives 0.3% (n = 330,000) | AID 2025;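 active = percent response vs DMSO below 50%; inconclusive = fewer than 70 events counted for the yeast strain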;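 note: median channel GFP fluorescence of the barcoded RPL19A-GFP strain; ratio of sample median GFP to plate DMSO average so 100% = DMSO; lower means less RPL19A-GFP as with rapamycin TOR inhibition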
Myeloid diff MLP = myeloid differentiation induction | actives 1% (n = 360,000) | AID 624256 | ER-HoxA9 myeloid progenitors, lysozyme-GFP differentiation, flow cytometry | calls only at 10 µM;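 active = normalized GFP-positive differentiation at or above the plate's own cutoff, the solvent-only control mean plus 3 SD; inconclusive = no clear call, values can overlap the other calls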;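 note: cells exposed to compound for four days before flow analysis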
MEP2-GFP yeast = modulators of TOR pathway MEP2-GFP in S. cerevisiae; actives 0.51% (n = 330,000); GFP response vs DMSO, % at 10 µM; S. cerevisiae MEP2-GFP strain, flow cytometry GFP, 3 h; 100% = DMSO control level; AID 2016;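 active = GFP response versus DMSO above a set limit, roughly screen mean plus 3 SD, cut at about 180% in these data; inconclusive = fewer than 70 cells counted for a yeast strain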;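 note: median GFP fluorescence of the barcode-gated MEP2-GFP cells per well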
Myeloid diff = promotes myeloid progenitor differentiation; shares compounds with Myeloid diff MLP; ER-HoxA9 myeloid progenitors, GFP/Mac1 double-positive flow; calls only; actives 2% (n = 2,300); AID 651706;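 active = share of green or green-and-red cells above 9 and 9% in run 1 or 4 and 3% in run 2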
GFP autofluor = flagged as fluorescent in myeloid differentiation counter-screen; actives 7.4% (n = 2,300); ER-HoxA9 myeloid progenitors, no estrogen, GFP autofluorescence flow cytometry; vehicle wells 0%, positive control 100%; shares compounds with Myeloid diff MLP; fluorescence response, % (test concentration not listed); AID 651707;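 active = over 5% cells positive for green fluorescent reporter, or over 2% positive for both it and APC stain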;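 note: range taken on the double positive population between DMSO and positive control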
The depositor's hits bear a star; i = inactive; ? = inconclusive; / = not tested or not shown; + = active, no number; ! = not active in a repeat. The list is not random: actives were taken first. Their share in the collection is about 1.8%.

SMILES	LAP4-GFP MLPCN	AGP1 TOR yeast	CIT2 TOR yeast	RPL19A-GFP yeast	Myeloid diff MLP	MEP2-GFP yeast	Myeloid diff	GFP autofluor
O=C(COC(=O)c1cc(=O)c2ccccc2o1)Nc1cc(Cl)ccc1Cl	103	102	97	103	i	103	/	/
Cc1ccc(-c2nsc(SCC(=O)NCC3CCCO3)n2)cc1 (stereo unspecified)	107	102	98	97	i	100	/	/
COc1ccc(S(=O)(=O)N2CCOC2CNC(=O)C(=O)NCc2ccccn2)cc1OC (stereo unspecified)	/	/	/	/	+	/	i	0
C=C1CCN([C@H](C(=O)NCc2ccc(Cl)cc2)C(C)C)S(=O)(=O)c2ccccc21	115	98	113	106	i	91	/	/
COc1ccc(C2=NN(C(=O)CSc3nnc(-c4ccccc4F)o3)C(c3ccco3)C2)cc1 (stereo unspecified)	103	95	93	107	i	99	i	0
Cc1cccc(NC(=S)NCC23C=CC(O2)C2C(=O)N(c4ccc(Cl)cc4)C(=O)C23)c1 (stereo unspecified)	108	96	89	104	+	96	i	1
COc1ccc2cc(/C(C)=N/NC(=S)Nc3cc(S(=O)(=O)N4CCOCC4)ccc3N3CCOCC3)ccc2c1	102	101	94	103	/	98	/	/
COC(=O)c1c(C)noc1-c1snnc1C	109	110	98	97	i	104	/	/
S=C(NCCCN1CCOCC1)NCCCN1CCOCC1	108	100	90	96	i	94	/	/
CC(C)(C)OC(=O)N[C@H](C(=O)OC(C)(C)C)c1ccc2ccccc2c1	97	98	93	98	+	96	i	1
CC(NC(=O)COC(=O)C1CC1C)c1cccc(Cl)c1 (stereo unspecified)	105	86	78	96	i	105	/	/
Cn1c(C(=O)NC2CCCCC2)cc2sccc21	102	100	99	99	i	102	/	/
O=C(CSc1nc2ccccc2n1CC(=O)N1CCCC1)Nc1ccc2c(c1)OCO2	91	87	95	90	+	97	i	0
COc1ccc(OC)c(N(CC(=O)O)S(=O)(=O)c2ccc(OC)c(OC)c2)c1	93	99	96	94	+	95	i	1
CCN1CCN(c2ncnc3c2nnn3Cc2ccccc2)CC1	76	?	?	?	i	?	/	/
O=C(c1cnc2n(c1=O)CCS2)N(C1CCCCC1)C1CCCCC1	94	102	125	96	i	94	/	/
CC1Cn2c(nnc2-c2cccc(Cl)c2)S1 (stereo unspecified)	94	93	93	91	i	96	/	/
Cc1cc(/C=C2/SC(=S)N(c3ccc([N+](=O)[O-])cc3)C2=O)c(C)n1-c1cccnc1	115	97	142	103	i	144	/	/
O=C(CN1C(=O)C2CC=CCC2C1=O)Nc1nc2ccccc2[nH]1 (stereo unspecified)	103	99	89	99	i	100	/	/
CCCCNC(=O)CCc1nc2cccnc2n1Cc1ccccc1	89	93	92	98	+	101	i	0
Cc1nc2ccc(S(=O)(=O)CCC(=O)NCCc3ccccc3)cc2s1	/	/	/	/	i	/	/	/
COC(=O)C1CCN(c2ccc([N+](=O)[O-])cc2)CC1	102	97	96	94	i	95	/	/
O=C(NCCCNCc1ccccc1)c1ccccn1	99	105	109	102	+!	106	i	0
Cc1cccc(NC(=S)N(CCCN2CCOCC2)Cc2cn(C)c3ccccc23)c1	99	102	105	108	i	108	/	/
O=C(c1ccc(S(=O)(=O)N2CCOCC2)cc1)N1CCN(c2ccccc2F)CC1	103	104	101	97	i	101	/	/
SMILES	LAP4-GFP MLPCN	AGP1 TOR yeast	CIT2 TOR yeast	RPL19A-GFP yeast	Myeloid diff MLP	MEP2-GFP yeast	Myeloid diff	GFP autofluor
CN(C(=O)c1cc2sccc2n1C)C1CCCCC1	112	109	104	103	+	102	i	0
COc1ccc(CN2CC[C@H]3C=CC[C@@H](C(=O)Nc4ccc(Cl)c(C(F)(F)F)c4)[C@H]3C2=O)cc1OC	/	/	/	/	i	/	i	0
Cc1ccc(C)c(S(=O)(=O)N2CCN(C(=O)CCC(=O)c3cc(C)sc3C)CC2)c1	100	88	88	87	+	100	i	0
COc1ccc2c(c1)C(=O)N(c1ccccc1OC)C(=O)C2(C)C	115	99	91	94	i	102	/	/
O=C(c1ccc(S(=O)(=O)N2CCOCC2)cc1)N1CCN(c2ccc(F)cc2)CC1	86	83	88	91	i	92	i	0
C=CCN1C(=O)/C(=C2/Sc3ccc(OC)cc3N2C)SC1=Nc1cccc(O)c1	92	94	88	92	i	105	i	0
CCCn1c(=O)[nH]c(=O)c2c1nc(-c1ccc(C#N)cc1)n2CCOC	90	104	114	112	i	106	/	/
O=C(NC1CCCCC1)C(c1ccco1)N(CCc1ccccc1)C(=O)C(F)(F)F (stereo unspecified)	102	99	100	102	i	100	i	0
COc1cccc(C(=O)NC(=S)Nc2ccc3c4c(cccc24)CC3)c1	97	96	94	95	+	98	i	1
O=C(Nc1ccc2c3c(cccc13)CC2)c1cccc([N+](=O)[O-])c1	91	94	96	99	i	102	/	/
CCCC(c1nnnn1C(C)(C)C)N1CCN(C(=O)c2ccco2)CC1 (stereo unspecified)	108	111	98	95	+	113	i	0
CCN(CC)C(=O)CSc1ncnc2c(-c3cccs3)nsc12	95	98	97	98	i	106	i	1
Cc1cc(C)c2nc(SCC(=O)Nc3ccccc3N3CCOCC3)c(C#N)cc2c1	100	104	105	99	+	101	i	0
CC1CCN(CC2C(=O)O[C@@H]3C[C@@]4(C)CCC[C@H](C)C4=C[C@H]23)CC(C)(C)C1 (stereo partly specified)	113	109	94	100	i	93	i	0

Assay outcomes from PubChem.
